Compounds with a hit are over-represented: about 3.9% of the library has one in this group of screens.
TWEAK Fn14 block = inhibitors of TWEAK-Fn14 signaling, primary screen, luciferase reporter cells, uHTS | AID 1159606, 2016 | hit rate 2% among 360,000 | inhibition, % at 10 µM | TWEAK-stimulated Fn14 reporter cells, luciferase luminescence, 8 h; in the data active = inhibition above about 50%
HSP90 inh = HSP90 inhibitors, primary screen, cell lysate, luminescence; inhibition, % at 5.6 µM; hit rate 0.91% among 290,000; Rabbit reticulocyte lysate, luciferase refolding luminescence, 3 h; Heat shock protein HSP 90 (rabbit reticulocyte lysate; luciferase refolding);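 active = inhibition above the screen-wide mean plus 3 SD, computed separately per campaign, cut at about 16% in these data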;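 note: inhibitors lower the luminescence because luciferase stays unfolded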
HIF-2a inh = HIF-2a reporter inhibitors, primary screen, luminescence, 786-0 RCC cells; 786-0 RCC cells HIF-2a reporter, luciferase luminescence, overnight; inhibition, % at 18.8 µM; hit rate 0.72% among 360,000; AID 624352, 2012;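 active = inhibition of the luminescence signal of 40% or more relative to plate controls, in a single-dose primary screen at 18.75 µM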
aSyn 5UTR inh = MLPCN primary screen, SNCA 5' untranslated region; AID 1813, 2009; hit rate 0.82% among 300,000; inhibition, % (tested at 7.5 µM); alpha-synuclein 5'UTR reporter, inhibitor activity; in the data active = inhibition above about 60%; inconclusive = no clear call, values can overlap the other calls;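 note: H4 neuroglioblastoma cells stably carrying SNCA 5'UTR luciferase fusion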
TROY signal inh = inhibitors of TROY-driven NF-kB signaling, primary screen, Q293 LMP1-TROYcd cells, NF-kB luciferase, uHTS; Q293 LMP1-TROYcd NF-kB luciferase reporter, 4 h; inhibition, % at 10 µM; hit rate 0.98% among 360,000; AID 1347056, 2019;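 active = compounds whose plate-normalised and pattern-corrected inhibition of the luciferase reporter signal at the single screening dose is 50% or more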
TRAIL sens C8 = viability loss with TRAIL in NB7+C8 cells, primary screen, TRAIL sensitizer project, cell-based, ATPlite luminescence; inhibition (viability loss, TRAIL sensitization), % at 10 µM; hit rate 1% among 360,000; AID 624354, 2012;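 active = compounds causing at least 50% loss of cell viability in the single-dose screen, relative to plate controls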
HSP90 confirm = HSP90 inhibitors, confirmation, cell lysate, luminescence; shares compounds with HSP90 inh; rabbit reticulocyte lysate, luciferase refolding luminescence, 3 h; inhibition, % at 5.9 µM; hit rate 64% among 2,300; in the data active = inhibition above about 18%
luciferase ctr = firefly luciferase inhibitors, HSP90 counter-screen, confirmation, artefact control for HSP90 inhibitor project, biochemical, luminescence, triplicate; shares compounds with HSP90 inh; purified native firefly luciferase; inhibition, % at 5.9 µM; hit rate 48% among 2,300;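 active = inhibition above the mean inhibition of all tested sample wells plus 3 SD, cut at about 10% in these data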
Target sequence (P08659 whole entry, looked up): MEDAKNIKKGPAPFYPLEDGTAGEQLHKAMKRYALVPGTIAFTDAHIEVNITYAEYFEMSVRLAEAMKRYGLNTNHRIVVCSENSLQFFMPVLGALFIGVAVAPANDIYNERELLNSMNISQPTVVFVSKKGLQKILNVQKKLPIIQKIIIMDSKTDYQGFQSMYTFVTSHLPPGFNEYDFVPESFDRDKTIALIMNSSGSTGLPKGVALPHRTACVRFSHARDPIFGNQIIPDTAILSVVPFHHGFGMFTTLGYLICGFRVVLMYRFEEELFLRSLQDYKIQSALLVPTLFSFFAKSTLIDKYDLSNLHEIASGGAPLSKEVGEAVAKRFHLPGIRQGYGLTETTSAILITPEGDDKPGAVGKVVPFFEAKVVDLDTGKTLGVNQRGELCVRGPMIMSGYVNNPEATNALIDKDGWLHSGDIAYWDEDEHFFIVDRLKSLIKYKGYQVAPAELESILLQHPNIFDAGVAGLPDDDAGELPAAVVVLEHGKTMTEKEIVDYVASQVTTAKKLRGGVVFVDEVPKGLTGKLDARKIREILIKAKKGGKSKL
A number is an active result.

Screening CN(C)S(=O)(=O)Oc1ccsc1C(=O)Nc1ccc(Cl)c(Cl)c1 returned TWEAK Fn14 block inactive, HSP90 inh 20.5, HIF-2a inh inactive, aSyn 5UTR inh inactive, TROY signal inh inactive, TRAIL sens C8 inactive, HSP90 confirm inactive and luciferase ctr inactive.
Screening CCOC(=O)[C@]12CCC=C1N(Cc1cccc3ccccc13)C(=O)[C@H](CC(=O)NCCC(C)C)C2 returned TWEAK Fn14 block inactive, HIF-2a inh inactive, TROY signal inh inactive and TRAIL sens C8 inactive.
For CC(=O)N1/C(=C/c2ccc(N(C)C)cc2)C(=O)c2ccccc21 the results were TWEAK Fn14 block 86, HSP90 inh 18, HIF-2a inh inactive, aSyn 5UTR inh inactive, TROY signal inh 66, TRAIL sens C8 inactive, HSP90 confirm inactive and luciferase ctr inactive.
COC(=O)C(Cc1ccccc1)NC(=O)C(CC(C)C)NC(=O)OC(C)(C)C (stereo not drawn) was read as TWEAK Fn14 block inactive, HSP90 inh inactive, HIF-2a inh inactive, aSyn 5UTR inh inactive, TROY signal inh inactive and TRAIL sens C8 inactive.
For COc1ccc(C(=O)Nn2c(SCC(=O)NC3CCCCC3)nc3ccccc3c2=O)cc1 the results were TWEAK Fn14 block 92, HSP90 inh 62, HIF-2a inh inactive, aSyn 5UTR inh inactive, TROY signal inh 78, TRAIL sens C8 inactive, HSP90 confirm 71 and luciferase ctr 65.
For CCc1ccc(NC(=O)CSc2nc(C)cs2)cc1 the results were TWEAK Fn14 block inactive, HIF-2a inh inactive, TROY signal inh inactive and TRAIL sens C8 inactive.
Screening COc1ccc(C(=O)Nn2c(SCc3cccc([N+](=O)[O-])c3)nc3ccccc3c2=O)cc1 returned TWEAK Fn14 block 79, HSP90 inh 44, HIF-2a inh inactive, aSyn 5UTR inh 66, TROY signal inh 76, TRAIL sens C8 inactive, HSP90 confirm 50 and luciferase ctr 42.
Screening CN(C)c1nc(Nc2ccccc2)nc(N(C)C)n1 returned TWEAK Fn14 block inactive, HSP90 inh inactive, HIF-2a inh inactive, aSyn 5UTR inh inactive, TROY signal inh inactive and TRAIL sens C8 inactive.
`Cc1cccc(OCCCC(=O)Nc2ccc(S(=O)(=O)Nc3ncccn3)cc2)c1C` gave TWEAK Fn14 block inactive, HSP90 inh 25, HIF-2a inh inactive, aSyn 5UTR inh inactive, TROY signal inh inactive, TRAIL sens C8 inactive, HSP90 confirm inactive and luciferase ctr inactive.
For O=C(N/N=C(\Cc1ncc[nH]1)c1ccccc1)c1ccncc1 the results were TWEAK Fn14 block inactive, HSP90 inh inactive, HIF-2a inh inactive, aSyn 5UTR inh inactive, TROY signal inh inactive and TRAIL sens C8 inactive.
Screening O=C(CSc1nccc(=O)[nH]1)Nc1cc(C(F)(F)F)ccc1N1CCOCC1 returned TWEAK Fn14 block inactive, HSP90 inh inactive, HIF-2a inh inactive, aSyn 5UTR inh inactive, TROY signal inh inactive and TRAIL sens C8 inactive.
`Cc1cn([C@H]2C[C@H](O)[C@@H](/C=C/C(=O)NCc3ccco3)O2)c(=O)[nH]c1=O` gave TWEAK Fn14 block inactive, HIF-2a inh inactive, TROY signal inh inactive and TRAIL sens C8 inactive.
`COc1ccc(C(=O)CSc2ccccc2C(=O)O)cc1` gave TWEAK Fn14 block inactive, HSP90 inh 32, HIF-2a inh inactive, aSyn 5UTR inh inactive, TROY signal inh inactive, TRAIL sens C8 inactive, HSP90 confirm 32 and luciferase ctr inactive.
`NNC(=O)CN1CCCc2ccccc21` gave TWEAK Fn14 block 69, HSP90 inh 25, HIF-2a inh inactive, aSyn 5UTR inh inactive, TROY signal inh 71, TRAIL sens C8 inactive, HSP90 confirm 46 and luciferase ctr 39.
Screening COc1ccc(C(=O)C(CN2CCOCC2)c2ccccc2)cc1 (stereo not drawn) returned TWEAK Fn14 block inactive, HSP90 inh inactive, HIF-2a inh inactive, aSyn 5UTR inh inactive, TROY signal inh inactive and TRAIL sens C8 inactive.

From PubChem
